Source: PubChem BioAssay (National Center for Advancing Translational Sciences (NCATS))
Rows were chosen to be rich in hits. Some 21% of all compounds tested hit in one or more screens of this group.
Pf growth 96h – Primary qHTS for delayed death inhibitors of the malarial parasite plastid, 96 hour incubation; P. falciparum luciferase reporter growth, 96 h; Potency, µM (top dose mostly 28.7 µM), for the others: top-dose activity change, negative = inhibition, hits mostly inhibitors; actives 6.9% (n = 320,000); further: potency means the concentration at half of the fitted maximal effect; on the % scale 0 is the no-effect control and ±100 the full control effect
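Parasite growth measured via integrated firefly luciferase reporter in P. falciparum. Infected erythrocytes at 2% hematocrit, 0.05% parasitemia final were treated 96 hours at 37 C under 5% CO2, and luminescence was read.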
Shiga inhibitor – A qHTS for Small Molecule Inhibitors of Shiga Toxin | Vero cells, Shiga toxin protein synthesis inhibition reporter | inhibition, % at 38.7 µM | actives 9.2% (n = 290,000) | AID 2315, 2010; in the data active means inhibition mostly above about 28%, no sharp cut-off; inactive means mostly below about 43%; further: 0% is about no effect
HCMV inh – qHTS Assay for inhibitors of the human cytomegalovirus (HCMV) | AID 1259415, 2018 | activity change, negative = inhibition, % at 57.5 µM | HFF cells, HCMV-luciferase reporter, 72 h; active compounds read low | actives 4.5% (n = 410,000); in the data active means activity change below about -60%; inconclusive means no clear call, values can overlap the other calls; inactive means above about -39%; further: on the % scale 0 is the no-effect control and ±100 the full control effect
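Inhibition of viral replication was scored as loss of reporter luminescence in HFFs infected with HCMV-luciferase (MOI 1 PFU/cell) for 72 h; compounds tested at 2 doses, normalized to buffer and Salinomycin controls.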
CHX counter – Cycloheximide Counterscreen for Small Molecule Inhibitors of Shiga Toxin; cell reporter, cycloheximide protein synthesis inhibition counterscreen; max response, %; actives 12% (n = 300,000); AID 2314, 2010; in the data active means max response mostly above about 13%, no sharp cut-off; inactive means mostly below about 14%; further: read at 38.3 µM for the half of the compounds with a filed dose; 0% is about no effect
Pf growth 48h – Primary qHTS for delayed death inhibitors of the malarial parasite plastid, 48 hour incubation. Potency, µM (top dose mostly 28.7 µM), for the others: top-dose activity change, negative = inhibition, actives largely listed as inhibitors. AID 504832, 2011. P. falciparum luciferase growth in erythrocytes, 48 h. actives 5.9% (n = 310,000); further: potency means the concentration at half of the fitted maximal effect; on the % scale 0 is the no-effect control and ±100 the full control effect
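Luciferase-expressing parasites in RBCs, 2% Hct / 0.1% parasitemia final; RPMI 1640 + 0.5% Albumax; 37 C, 5% CO2, one generation; luminescence read-out, lower signal = inhibition.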
HCV inhibitor – qHTS Assay for Inhibitors of Hepatitis C Virus (HCV); Huh7.5.1 HCVcc-Cre infection, luciferase reporter, 44 h; Potency, µM (doses to about 41.8 µM), for the others: at the top dose activity change, negative = inhibition, actives largely listed as inhibitors; actives 3.4% (n = 340,000); further: potency means the concentration at half of the fitted maximal effect; on the % scale 0 is the no-effect control and ±100 the full control effect
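HCVcc-Cre virus at an moi near 0.5 was added right after compound to cells cultured 4 h from seeding (1,000 cells/well). Luciferase activity was determined 44 h later, 15 min after substrate addition at RT.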
An asterisk follows results filed as active; ? = inconclusive; . = no result given; [ ] = another dose, or the depositor's remark. Unless noted, the call rests on the fitted dose curve; in most records, active means well fitted inhibition curve with a large enough effect; inconclusive means small, poorly fitted or top-dose-only effect, or another doubt; inactive means no such curve, though single readings can be large or run the other way.

SMILES | Pf growth 96h | Shiga inhibitor | HCMV inh | CHX counter | Pf growth 48h | HCV inhibitor
COc1ccc2c(c1)CCc1c(C(=O)NCC(C)C)noc1-2 | ? | 178* | 46 | 39* | 320% | -9%
Cc1ccccc1/C=C/c1nc2ccccc2c(=O)n1CCc1ccccc1 | -5% | -2 | -27 | -3 | 13µM* | ?
Nc1c(C(=O)NCc2ccco2)c2nc3ccccc3nc2n1CCN1CCOCC1 | -39% | -13 | -94* | -1 | . | 8%
COc1ccc(CN2CCOCCOCCOCCOCC2)cc1 | 22% | 4 | -18 | 2 | 31% | 9%
Cc1ccccc1OCc1nc2ccccc2c(=O)n1NC(=O)c1ccco1 | -24% | 21 | 26 | -2 | ? | 9%
COc1cccc(NC(=O)c2oc3ccccc3c2NC(=O)c2ccc(C(F)(F)F)cc2)c1 | . | . | 5 | . | . | .
O=S(=O)(c1cccc(F)c1)N1CCN(C(=S)NCc2ccccc2)CC1 | ? | -12 | -14 | -2 | 3.7µM* | 9%
O=c1[nH]cc(S(=O)(=O)N2CCN(c3ccccc3F)CC2)c(=O)[nH]1 | . | . | -36 | . | . | .
Cc1cc2oc(=O)cc(CN3CCN(c4ccc(Cl)c(Cl)c4)CC3)c2cc1Cl | . | . | 8 | . | . | .
Cc1ccc(-n2ncc(C(=O)NCCCN3CCCCC3)c2C2CCN(C(=O)OC(C)(C)C)CC2)c(C)c1 | . | . | -14 | . | . | .
O=C(N/N=C/c1cccnc1)c1ccc2c(c1)OCO2 | -19% | 55* | 95 | 38* | -25%[0.00184 µM] | 4%
Cc1ccc(C)c(OCC(=O)Nc2ccc3c(c2)OCO3)c1 | 48% | 42* | 3 | 48* | 3% | ?
Cc1ccnc(NC(=O)c2cccc(OC(F)F)c2)n1 | 97% | 69* | -30 | 20 | 96% | 17%
Cc1ccc2c(c1)c1c(c(=O)n(-c3cccc(Cl)c3)c(=O)n1CC(=O)NCC1CCCO1)n2C (stereo not drawn) | . | . | 4 | . | . | .
CCN1C(=O)C(O)(CC(=O)c2ccc3c(c2)OCCO3)c2ccccc21 (stereo not drawn) | 7% | 15 | 20 | 6 | . | -3%
COc1ccc(NCc2ccc([N+](=O)[O-])s2)c(OC)c1 | ? | 34* | 85 | 25* | -11% | -4%
COc1cccc(CNC(=O)c2ccc3c(c2)nnn3C2CCCC2)c1 | . | . | -8 | . | . | .
Cc1cc2nc(-c3ccc4c(c3)CCC4)ccn2n1 | 42% | 46* | ? | 20* | 69% | -5%
Cc1cccn2c(=O)c3cc(C(=O)NCCC4=CCCCC4)n(C)c3nc12 | ? | -5 | -4 | 8 | ? | -8%
O=C(Nc1ccc(F)cc1)c1ccc2ncsc2c1 | 153% | 91* | 87 | 59* | 102% | -1%
O=C(CCc1c[nH]c2ccccc12)NCc1cccc(Cl)c1 | -18% | 2 | 19 | -4 | -11% | -24%
CCCc1cc2c(=O)c(-c3ccc4c(c3)OCCO4)coc2cc1OC(=O)c1ccco1 | 74% | 98* | 34 | 30* | 73% | -1%
CCN(CC)CCn1nc2c3c(cccc3c1=O)-c1ccccc1-2 | 19% | -20 | -99* | -2 | 4.1µM* | 10µM*
COc1cc(NC(=O)c2cc(C)on2)cc(C(=O)Nc2cccc(C(F)(F)F)c2)c1 | ? | 1 | 8 | -3 | ? | ?
COc1ccc(OC)c(CNC(=O)CN(c2ccc(C)cc2)S(=O)(=O)N(C)C)c1 | . | . | -4 | . | . | .
SMILES | Pf growth 96h | Shiga inhibitor | HCMV inh | CHX counter | Pf growth 48h | HCV inhibitor
O=C(CCNS(=O)(=O)c1ccccc1F)N1CCN(C(c2ccccc2)c2ccccc2)CC1 | ? | . | -34 | . | 13µM* | ?
COc1cc2c(C(=O)N3CCN(c4ccccc4C)CC3)c(C)oc2cc1Br | 41% | -14 | -37 | 2 | -2% | 11µM*
COc1cc(CNc2ncnc3c2ncn3[C@H]2CN(Cc3cccc(C(F)(F)F)c3)C[C@@H](CO)O2)cc(OC)c1OC | . | . | 64 | . | . | .
CCCCn1c(N)c(N(Cc2ccccc2OC)C(=O)c2ccc([N+](=O)[O-])s2)c(=O)[nH]c1=O | 9.3µM* | . | -5 | . | 10µM* | ?
Cc1cccc(N/N=C2/COC(C)(C)CC2=O)c1 | 187% | 133* | 27 | 78* | 266% | 2%
COCCNC(=O)CCCn1c(SCC(=O)c2ccc(Br)cc2)nc2c(sc3ccccc32)c1=O | . | . | 6 | . | . | .
Cc1ccc(S(=O)(=O)/N=C2/C=C(C3C(=O)CC(C)(C)CC3=O)C(=O)c3ccccc32)cc1 | . | 140* | -24 | 41* | ? | -36%
CC1(C)CC(=O)/C(=N/Nc2ccc(Cl)cc2)CO1 | 122% | 93* | -21 | 32* | 145% | ?
Cc1ccc(OC(=O)Nc2ccccc2)cc1 | 68% | 65* | -8 | 43* | 10µM* | 13%
N#Cc1c(N2CCN(c3ccc(F)cc3)CC2)nc(N)c2c(N)nc3c(c12)CC(=O)N3C1CC1 | 2.6µM* | 12 | -35 | 8 | 0.93µM* | ?
c1ccc(CCNCc2cccnc2)cc1 | 14% | -1 | ? | 3 | 78% | 9%
Cn1ncc(SCc2ccccc2)c(Cl)c1=O | 5% | -5 | -80* | 8 | 25% | -69%
CC(C)NCC(O)c1ccccc1Cl (stereo not drawn) | 12µM* | . | 15 | . | 7.6µM* | .
Cc1ccc2occ(CN3CC4CC(C3)c3cccc(=O)n3C4)c(=O)c2c1 (stereo not drawn) | -10% | 18 | -5 | -2 | 11% | -3%
O=C(NCc1ccc2c(c1)OCO2)c1ccccc1 | 22% | -2 | 11 | 6 | 13% | 6%
COc1cccc(NC(=O)CN(C)CC(=O)Nc2ccc3c(c2)OCO3)c1 | . | . | -19 | . | . | -8%
Cc1ccccc1CNc1ccc(C(CC(N)=O)NC(=O)c2ccccc2)cc1[N+](=O)[O-] (stereo not drawn) | ? | -2 | ? | -5 | ? | 11µM*
CC1CC(C)CN(S(=O)(=O)c2ccc3c(c2)CCN3C(=O)C2CC2)C1 (stereo not drawn) | ? | 1 | 23 | -2 | -18% | ?
Cc1c(N=C2N=C(NC(=O)Nc3ccc(Cl)cc3)c3ccccc32)c(=O)n(-c2ccccc2)n1C | -3% | 16 | -10 | 0 | -1% | 1%
Cc1ccc(S(=O)(=O)CC(=O)c2ccccc2)cc1 | 24% | 65 | -13 | 21 | 0% | 16%
CCC1=C(c2ccc(C)cc2)S(=O)(=O)N=C1N1CCC(C(=O)NCCc2ccc(Cl)cc2)CC1 | . | . | -87* | . | . | .
O=[N+]([O-])c1ccc(CNc2ccc(Cl)cc2)s1 | ? | 28 | 48 | 13* | -22% | 10%
COc1cc(-c2noc(C)c2C#CC2(N)CCCCC2)cc(OC)c1OC | 1.9µM* | -4 | 102 | -2 | ? | ?
